{"source": "ChEMBL document CHEMBL3988442", "about": "“University of Dundee, Small-Polar-MMV Screening Library” (2021)", "key": {"[1]": {"molecular_target": "T1, Methionyl-tRNA synthetase, putative (Leishmania donovani (strain BPK282A1)) (UniProt E9BF75)", "T1 sequence (whole entry)": "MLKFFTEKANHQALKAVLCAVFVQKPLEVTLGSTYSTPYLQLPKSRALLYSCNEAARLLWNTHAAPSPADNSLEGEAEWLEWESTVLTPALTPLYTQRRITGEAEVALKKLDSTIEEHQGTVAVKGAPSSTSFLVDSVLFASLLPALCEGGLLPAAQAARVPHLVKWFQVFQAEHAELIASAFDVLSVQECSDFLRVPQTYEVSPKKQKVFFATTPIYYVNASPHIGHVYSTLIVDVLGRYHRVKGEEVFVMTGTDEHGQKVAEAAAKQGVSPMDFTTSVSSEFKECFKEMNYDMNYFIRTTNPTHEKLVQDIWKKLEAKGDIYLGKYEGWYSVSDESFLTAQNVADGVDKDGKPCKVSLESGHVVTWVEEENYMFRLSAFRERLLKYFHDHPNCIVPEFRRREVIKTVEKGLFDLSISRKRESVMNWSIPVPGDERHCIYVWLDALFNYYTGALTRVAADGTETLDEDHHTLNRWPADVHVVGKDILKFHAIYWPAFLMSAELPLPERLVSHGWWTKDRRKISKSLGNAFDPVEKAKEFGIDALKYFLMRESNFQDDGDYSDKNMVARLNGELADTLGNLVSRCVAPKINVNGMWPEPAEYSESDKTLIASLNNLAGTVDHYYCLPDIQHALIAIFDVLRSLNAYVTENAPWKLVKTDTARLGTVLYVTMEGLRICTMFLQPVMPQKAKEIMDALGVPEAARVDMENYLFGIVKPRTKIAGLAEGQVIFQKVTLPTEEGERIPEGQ", "experiment": "Leishmania donovani Methionine tRNA synthetase (LdMetRS):v7. Dose response assay", "assay_type": "functional", "design": "conc 80 nM, time 150 minutes"}, "[2]": {"molecular_target": "Protein translocase subunit SecA (Escherichia coli (strain K12)) (UniProt P10408)", "sequence (P10408 whole entry)": "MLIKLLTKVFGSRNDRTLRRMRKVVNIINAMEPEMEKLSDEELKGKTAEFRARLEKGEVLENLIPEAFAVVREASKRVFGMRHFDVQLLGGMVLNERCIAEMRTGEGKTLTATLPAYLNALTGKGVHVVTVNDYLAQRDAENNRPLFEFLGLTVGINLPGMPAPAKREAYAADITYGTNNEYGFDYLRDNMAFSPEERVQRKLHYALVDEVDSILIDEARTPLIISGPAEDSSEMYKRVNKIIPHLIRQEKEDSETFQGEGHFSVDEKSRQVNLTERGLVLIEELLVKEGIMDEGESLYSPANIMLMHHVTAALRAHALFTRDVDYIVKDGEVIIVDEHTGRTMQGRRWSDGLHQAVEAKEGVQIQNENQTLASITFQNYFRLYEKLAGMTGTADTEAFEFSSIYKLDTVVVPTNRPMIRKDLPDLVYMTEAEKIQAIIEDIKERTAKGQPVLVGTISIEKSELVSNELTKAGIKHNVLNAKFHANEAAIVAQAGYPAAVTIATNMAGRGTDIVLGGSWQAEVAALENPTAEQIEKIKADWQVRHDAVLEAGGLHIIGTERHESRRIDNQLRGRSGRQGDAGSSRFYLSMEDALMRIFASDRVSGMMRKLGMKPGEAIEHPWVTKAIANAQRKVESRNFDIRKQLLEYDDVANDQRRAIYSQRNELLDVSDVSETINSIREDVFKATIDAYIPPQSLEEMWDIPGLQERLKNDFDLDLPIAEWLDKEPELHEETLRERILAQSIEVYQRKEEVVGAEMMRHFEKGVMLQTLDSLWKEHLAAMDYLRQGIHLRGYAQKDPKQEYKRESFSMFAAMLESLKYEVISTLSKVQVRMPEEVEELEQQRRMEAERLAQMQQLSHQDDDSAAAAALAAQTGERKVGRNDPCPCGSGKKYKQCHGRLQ", "experiment": "Assay to Identify E. coli SecA ATPase Inhibitors", "assay_type": "functional", "design": "scale not given: direction of the effect not stated beside the values", "settings": "30 µM"}, "[3]": {"molecular_target": "T2, Ubiquitin-activating enzyme e1, putative (Leishmania donovani (strain BPK282A1)) (UniProt E9BSI1)", "T2 sequence (whole entry)": "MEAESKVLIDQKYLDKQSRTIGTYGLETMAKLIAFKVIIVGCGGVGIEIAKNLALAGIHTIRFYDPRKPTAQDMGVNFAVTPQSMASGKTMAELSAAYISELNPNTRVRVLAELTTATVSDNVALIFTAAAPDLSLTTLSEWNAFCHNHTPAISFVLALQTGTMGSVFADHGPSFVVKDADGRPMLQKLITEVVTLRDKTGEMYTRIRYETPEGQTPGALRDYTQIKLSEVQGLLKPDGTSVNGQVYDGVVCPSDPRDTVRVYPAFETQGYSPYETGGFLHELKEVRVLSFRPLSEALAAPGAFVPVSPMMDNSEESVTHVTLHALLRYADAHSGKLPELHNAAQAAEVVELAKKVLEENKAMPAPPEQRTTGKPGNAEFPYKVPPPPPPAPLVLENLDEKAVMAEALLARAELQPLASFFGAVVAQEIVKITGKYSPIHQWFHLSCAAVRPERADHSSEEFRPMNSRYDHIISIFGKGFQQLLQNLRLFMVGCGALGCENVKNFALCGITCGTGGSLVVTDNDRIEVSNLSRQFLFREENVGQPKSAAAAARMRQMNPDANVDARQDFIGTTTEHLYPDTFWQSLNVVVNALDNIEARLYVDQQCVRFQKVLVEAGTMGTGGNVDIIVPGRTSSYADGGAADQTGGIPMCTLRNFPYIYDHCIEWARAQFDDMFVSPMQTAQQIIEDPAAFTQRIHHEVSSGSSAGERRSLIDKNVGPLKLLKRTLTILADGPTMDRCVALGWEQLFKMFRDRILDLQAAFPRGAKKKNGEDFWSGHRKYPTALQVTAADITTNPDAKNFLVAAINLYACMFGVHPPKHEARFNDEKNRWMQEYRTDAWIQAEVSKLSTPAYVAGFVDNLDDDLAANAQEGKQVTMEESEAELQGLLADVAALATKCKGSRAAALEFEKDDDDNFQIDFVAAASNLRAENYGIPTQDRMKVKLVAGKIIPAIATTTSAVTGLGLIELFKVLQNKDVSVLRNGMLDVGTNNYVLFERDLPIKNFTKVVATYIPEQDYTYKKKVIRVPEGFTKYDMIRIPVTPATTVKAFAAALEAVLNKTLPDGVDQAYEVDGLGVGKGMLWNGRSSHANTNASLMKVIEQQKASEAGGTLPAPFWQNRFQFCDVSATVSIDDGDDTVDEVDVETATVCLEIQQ", "experiment": "Leishmania donovani Ubiquitin Activating Enzyme (LdE1)", "assay_type": "functional", "design": "scale not given: direction of the effect not stated beside the values", "settings": "30 µM"}, "[4]": {"molecular_target": "AMP-activated protein kinase, AMPK (Homo sapiens) (UniProt P54646+O43741+P54619+Q9UGJ0+Q9Y478+Q13131+Q9UGI9)", "experiment": "AMP-dependent Kinase enzyme assay. An in vitro enzyme assay that detects ADP turnover that is directly proportional to AMPK activity. This uses naive AMPK that is activated during the assay with MK-8722", "assay_type": "functional", "design": "scale not given: direction of the effect not stated beside the values", "settings": "30 µM"}, "[5]": {"molecular_target": "Sialic acid-binding Ig-like lectin 9 (Homo sapiens) (UniProt Q9Y336)", "sequence (Q9Y336 whole entry)": "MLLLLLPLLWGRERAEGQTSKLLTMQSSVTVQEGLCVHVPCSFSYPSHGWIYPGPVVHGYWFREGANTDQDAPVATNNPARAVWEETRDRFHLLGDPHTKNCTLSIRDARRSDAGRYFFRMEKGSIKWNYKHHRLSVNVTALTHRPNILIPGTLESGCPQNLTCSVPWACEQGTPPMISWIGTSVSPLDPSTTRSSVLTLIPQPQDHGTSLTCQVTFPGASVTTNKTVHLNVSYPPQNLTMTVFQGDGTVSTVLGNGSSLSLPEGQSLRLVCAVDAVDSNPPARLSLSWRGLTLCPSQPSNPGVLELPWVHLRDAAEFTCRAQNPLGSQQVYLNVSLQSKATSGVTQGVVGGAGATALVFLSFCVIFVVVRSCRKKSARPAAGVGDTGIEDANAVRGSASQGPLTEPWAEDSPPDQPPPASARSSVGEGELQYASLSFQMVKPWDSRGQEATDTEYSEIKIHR", "experiment": "Hs-Siglec9 ALPHAscreen SOP 20170721", "design": "scale not given: direction of the effect not stated beside the values", "settings": "10 µM"}, "[6]": {"test_system": "Trypanosoma cruzi", "experiment": "Trypanosoma cruzi phosphomannomutase and mannose-1-phosphate guanylyltransferase assay", "assay_type": "functional", "design": "scale not given: direction of the effect not stated beside the values", "settings": "10 µM"}, "[7]": {"molecular_target": "T3, Arginase-2, mitochondrial (Homo sapiens) (UniProt P78540)", "T3 sequence (whole entry)": "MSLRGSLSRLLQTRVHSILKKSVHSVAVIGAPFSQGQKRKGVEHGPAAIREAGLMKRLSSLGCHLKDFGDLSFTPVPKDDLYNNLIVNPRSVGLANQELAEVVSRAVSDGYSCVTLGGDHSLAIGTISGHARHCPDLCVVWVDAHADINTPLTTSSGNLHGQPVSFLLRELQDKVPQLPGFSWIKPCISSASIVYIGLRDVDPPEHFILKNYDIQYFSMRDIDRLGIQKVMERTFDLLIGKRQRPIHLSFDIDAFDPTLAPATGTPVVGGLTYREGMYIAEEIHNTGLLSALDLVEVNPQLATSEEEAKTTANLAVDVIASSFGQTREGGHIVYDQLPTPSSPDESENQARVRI", "experiment": "in vitro enzyme assay to detect the production of urea directly proportional to the activity of Arginase II", "assay_type": "functional", "design": "scale not given: in the data most compounds retested in dose-response had high values", "settings": "33.3 µM"}, "[8]": {"molecular_target": "T4, Proteasome subunit beta (Trypanosoma cruzi) (UniProt O96673)", "T4 sequence (whole entry)": "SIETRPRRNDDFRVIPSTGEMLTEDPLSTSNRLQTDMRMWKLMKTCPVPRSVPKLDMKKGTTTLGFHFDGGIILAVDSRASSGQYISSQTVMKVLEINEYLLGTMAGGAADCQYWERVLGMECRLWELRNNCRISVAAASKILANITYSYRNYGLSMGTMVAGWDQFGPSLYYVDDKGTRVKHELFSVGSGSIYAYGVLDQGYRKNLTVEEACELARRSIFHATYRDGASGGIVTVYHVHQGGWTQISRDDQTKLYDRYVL", "experiment": "Trypanosoma cruzi proteasome chymotrypsin-like activity (TcProtChymo) assay.", "assay_type": "functional", "design": "scale not given: in the data most compounds retested in dose-response had high values", "settings": "9.37 µM"}, "[9]": {"species_on_record": "Homo sapiens", "experiment": "To identify inhibition of the IFN signalling (Jak-Stat) pathway via expression of an eGFP reporter gene under the control of an IFN-stimulated response element (ISRE) containing MxA promoter.", "assay_type": "functional", "design": "scale not given: direction of the effect not stated beside the values", "settings": "30 µM"}, "[10]": {"molecular_target": "T5, Tyrosyl-tRNA synthetase, putative (Trypanosoma cruzi (strain CL Brener)) (UniProt Q4DSP6)", "T5 sequence (whole entry)": "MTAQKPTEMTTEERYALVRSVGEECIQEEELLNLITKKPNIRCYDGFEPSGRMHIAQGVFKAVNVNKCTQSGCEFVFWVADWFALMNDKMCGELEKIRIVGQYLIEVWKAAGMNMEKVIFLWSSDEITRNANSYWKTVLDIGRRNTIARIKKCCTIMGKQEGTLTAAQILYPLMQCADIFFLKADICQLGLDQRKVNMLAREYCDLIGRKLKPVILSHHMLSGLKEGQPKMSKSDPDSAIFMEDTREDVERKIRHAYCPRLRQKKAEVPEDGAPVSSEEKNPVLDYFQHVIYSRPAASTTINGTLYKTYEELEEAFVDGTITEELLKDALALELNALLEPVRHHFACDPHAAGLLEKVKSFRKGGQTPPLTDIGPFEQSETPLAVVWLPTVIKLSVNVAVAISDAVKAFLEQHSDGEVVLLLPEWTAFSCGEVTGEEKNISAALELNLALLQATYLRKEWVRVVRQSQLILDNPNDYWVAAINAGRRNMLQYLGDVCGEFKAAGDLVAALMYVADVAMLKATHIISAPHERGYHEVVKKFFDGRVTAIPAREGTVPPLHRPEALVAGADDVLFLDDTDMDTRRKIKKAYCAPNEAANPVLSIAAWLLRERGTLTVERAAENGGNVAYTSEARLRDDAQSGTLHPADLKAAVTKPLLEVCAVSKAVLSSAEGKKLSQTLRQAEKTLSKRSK", "experiment": "Trypanosoma cruzi tyrosyl tRNA synthetase (TcYRS) _High Tyrosine SOP", "assay_type": "functional", "design": "scale not given: in the data most compounds retested in dose-response had high values", "settings": "30 µM"}, "[11]": {"molecular_target": "T5, Tyrosyl-tRNA synthetase, putative (Trypanosoma cruzi (strain CL Brener))", "experiment": "Trypanosoma cruzi tyrosyl tRNA synthetase (TcYRS) SOP", "assay_type": "functional", "design": "scale not given: direction of the effect not stated beside the values", "settings": "30 µM"}, "[12]": {"molecular_target": "Chromo domain-containing protein 1 (Saccharomyces cerevisiae (strain ATCC 204508 / S288c) (Baker's yeast)) (UniProt P32657)", "sequence (P32657 whole entry, the tested form may be a part)": "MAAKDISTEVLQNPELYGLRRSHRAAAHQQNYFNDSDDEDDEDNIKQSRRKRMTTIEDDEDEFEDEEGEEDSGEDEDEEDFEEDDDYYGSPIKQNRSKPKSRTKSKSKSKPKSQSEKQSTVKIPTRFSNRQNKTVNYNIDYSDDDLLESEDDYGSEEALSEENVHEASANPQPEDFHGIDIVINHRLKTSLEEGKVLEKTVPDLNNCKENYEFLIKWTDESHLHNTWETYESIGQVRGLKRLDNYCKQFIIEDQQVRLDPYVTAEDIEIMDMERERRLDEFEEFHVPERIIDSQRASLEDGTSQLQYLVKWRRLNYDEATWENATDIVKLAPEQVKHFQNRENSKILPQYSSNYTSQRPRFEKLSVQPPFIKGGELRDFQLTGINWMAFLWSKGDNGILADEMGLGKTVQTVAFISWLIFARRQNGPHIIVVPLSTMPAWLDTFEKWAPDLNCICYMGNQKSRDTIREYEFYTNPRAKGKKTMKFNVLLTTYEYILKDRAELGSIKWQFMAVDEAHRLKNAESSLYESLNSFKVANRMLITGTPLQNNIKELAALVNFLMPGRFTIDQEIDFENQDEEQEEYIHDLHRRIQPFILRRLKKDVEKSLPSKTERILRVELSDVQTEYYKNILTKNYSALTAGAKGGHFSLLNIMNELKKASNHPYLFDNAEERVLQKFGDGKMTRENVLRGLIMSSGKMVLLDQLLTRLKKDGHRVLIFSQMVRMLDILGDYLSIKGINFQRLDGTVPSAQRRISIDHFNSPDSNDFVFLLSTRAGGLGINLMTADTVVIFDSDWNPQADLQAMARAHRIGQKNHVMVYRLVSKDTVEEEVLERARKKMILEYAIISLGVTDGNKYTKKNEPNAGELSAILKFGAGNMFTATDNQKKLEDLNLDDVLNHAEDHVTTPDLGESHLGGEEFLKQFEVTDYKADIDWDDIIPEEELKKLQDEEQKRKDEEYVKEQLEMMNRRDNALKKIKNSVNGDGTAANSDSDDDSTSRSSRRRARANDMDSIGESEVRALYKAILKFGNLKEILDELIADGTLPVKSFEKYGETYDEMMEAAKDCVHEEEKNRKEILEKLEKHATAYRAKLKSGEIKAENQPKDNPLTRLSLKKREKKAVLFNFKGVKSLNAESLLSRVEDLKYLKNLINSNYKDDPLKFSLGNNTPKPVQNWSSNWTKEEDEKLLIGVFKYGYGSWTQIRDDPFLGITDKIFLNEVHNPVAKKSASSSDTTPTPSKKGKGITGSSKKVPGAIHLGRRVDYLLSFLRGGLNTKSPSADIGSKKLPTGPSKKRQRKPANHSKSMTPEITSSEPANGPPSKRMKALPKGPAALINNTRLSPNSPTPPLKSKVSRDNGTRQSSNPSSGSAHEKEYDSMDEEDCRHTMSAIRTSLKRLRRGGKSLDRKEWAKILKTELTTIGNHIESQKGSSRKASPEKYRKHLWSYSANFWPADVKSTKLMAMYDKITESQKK", "experiment": "ScCHD-1 Enzyme Inhibition Assay", "assay_type": "functional", "design": "scale not given: in the data most compounds retested in dose-response had high values", "settings": "30 µM"}}, "note": "For some assays here: Potency and affinity values are given separately."}
{"smiles": "Cc1cccnc1NC(=O)NCc1ccc(N2CCNC(=O)C2)cc1", "values": [{"measurement": "PXC50", "setting": "[1]; BOTTOM 2.91901785, HILLSLOPE 1.51189845, MAX_EFFECT 82.83828383, TOP 100.0", "value": 4.39}, {"measurement": "PXC50", "setting": "[1]; BOTTOM 3.848291916, HILLSLOPE 1.411514836, MAX_EFFECT 84.7826087, TOP 100.0", "value": 4.45}, {"measurement": "PXC50", "setting": "[1]; BOTTOM 5.032769966, HILLSLOPE 1.524648586, MAX_EFFECT 89.96415771, TOP 100.0", "value": 4.48}, {"measurement": "PXC50", "setting": "[1]; MAX_EFFECT 2.073365231", "value": "< 4"}, {"measurement": "PXC50", "setting": "[1]; MAX_EFFECT 2.495201536", "value": "< 4"}, {"measurement": "Percent Effect", "setting": "[2]", "value": -3.51, "unit": "%"}, {"measurement": "Percent Effect", "setting": "[3]", "value": 15.6, "unit": "%"}, {"measurement": "Percent Effect", "setting": "[4]", "value": 9.04, "unit": "%"}, {"measurement": "Percent Effect", "setting": "[5]", "value": 11.4, "unit": "%"}, {"measurement": "Percent Effect", "setting": "[6]", "value": 1.5, "unit": "%"}, {"measurement": "Percent Effect", "setting": "[7]", "value": -2.13, "unit": "%"}, {"measurement": "Percent Effect", "setting": "[8]", "value": 8.78, "unit": "%"}, {"measurement": "Percent Effect", "setting": "[9]", "value": 5.74, "unit": "%"}, {"measurement": "Percent Effect", "setting": "[10]", "value": 41.8, "unit": "%"}, {"measurement": "Percent Effect", "setting": "[11]", "value": 34.1, "unit": "%"}, {"measurement": "Percent Effect", "setting": "[12]", "value": -8.16, "unit": "%"}]}
{"smiles": "Cc1nc2cc(=O)[nH]n2c(C)c1CC(=O)Nc1ccc2ccccc2n1", "values": [{"measurement": "PXC50", "setting": "[1]; BOTTOM 1.14070889, HILLSLOPE 1.278083227, MAX_EFFECT 56.52173913, TOP 100.0", "value": 4.1}, {"measurement": "PXC50", "setting": "[1]; MAX_EFFECT 23.76395534", "value": "< 4"}, {"measurement": "PXC50", "setting": "[1]; MAX_EFFECT 26.29558541", "value": "< 4"}, {"measurement": "PXC50", "setting": "[1]; MAX_EFFECT 33.33333333", "value": "< 4"}, {"measurement": "PXC50", "setting": "[1]; MAX_EFFECT 45.21452145", "value": "< 4"}, {"measurement": "Percent Effect", "setting": "[2]", "value": -3.58, "unit": "%"}, {"measurement": "Percent Effect", "setting": "[3]", "value": 5.26, "unit": "%"}, {"measurement": "Percent Effect", "setting": "[4]", "value": -24.7, "unit": "%"}, {"measurement": "Percent Effect", "setting": "[5]", "value": 6.53, "unit": "%"}, {"measurement": "Percent Effect", "setting": "[6]", "value": 0.564, "unit": "%"}, {"measurement": "Percent Effect", "setting": "[7]", "value": -6.51, "unit": "%"}, {"measurement": "Percent Effect", "setting": "[8]", "value": -1.34, "unit": "%"}, {"measurement": "Percent Effect", "setting": "[9]", "value": -15.5, "unit": "%"}, {"measurement": "Percent Effect", "setting": "[10]", "value": 16.2, "unit": "%"}, {"measurement": "Percent Effect", "setting": "[11]", "value": 12.2, "unit": "%"}, {"measurement": "Percent Effect", "setting": "[12]", "value": -1.37, "unit": "%"}]}
